A selection: hits, their analogues and other compounds. The true share with any hit is near 17%.
TDP1 inh: qHTS Assay for Inhibitors of Tyrosyl-DNA Phosphodiesterase (TDP1); Tyrosyl-DNA phosphodiesterase 1 (Homo sapiens), Q9NUW8; recombinant TDP1, AlphaScreen DNA substrate cleavage; Potency, µM (doses to about 130 µM), most hits filed as inhibitors; 0.28% of 350,000 active; AID 485290, 2010; also: nearly all actives have a fitted effect of over 40% in size
Target sequence (Q9NUW8 whole entry, looked up): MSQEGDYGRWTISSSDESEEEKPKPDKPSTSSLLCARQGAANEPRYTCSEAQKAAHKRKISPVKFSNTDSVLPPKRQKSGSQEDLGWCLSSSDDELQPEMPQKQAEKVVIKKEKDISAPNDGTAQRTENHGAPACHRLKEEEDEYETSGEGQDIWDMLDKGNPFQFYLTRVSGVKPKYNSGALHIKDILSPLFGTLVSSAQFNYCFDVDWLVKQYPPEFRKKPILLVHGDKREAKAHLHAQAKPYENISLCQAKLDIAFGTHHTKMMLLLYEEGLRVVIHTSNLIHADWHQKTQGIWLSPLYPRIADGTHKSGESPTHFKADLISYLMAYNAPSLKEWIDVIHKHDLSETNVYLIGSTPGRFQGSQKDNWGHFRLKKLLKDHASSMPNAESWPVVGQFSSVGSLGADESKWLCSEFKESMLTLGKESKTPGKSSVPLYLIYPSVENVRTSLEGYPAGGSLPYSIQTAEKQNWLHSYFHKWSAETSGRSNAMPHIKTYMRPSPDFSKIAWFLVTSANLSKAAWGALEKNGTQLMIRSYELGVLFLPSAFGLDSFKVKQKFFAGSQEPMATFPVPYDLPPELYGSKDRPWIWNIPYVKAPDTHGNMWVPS
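Tdp1 1 nM final; 15 min RT w/ cpd; substrate 15 nM, 5 min; beads 10 ug/ml, 10 min; AlphaScreen read. Neg ctrl: no enzyme.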
TDP1 cell noCPT: qHTS for Inhibitors of human tyrosyl-DNA phosphodiesterase 1 (TDP1): qHTS in cells in absence of CPT | DT40 Tdp1-/- hTDP1 cells, no CPT, ATP luminescence, 48 h | Potency, µM (top dose mostly 46.2 µM), usual class: inhibitors | 15% of 420,000 active | AID 686978, 2013; also: nearly all actives have a fitted effect of over 55% in size
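Luminescent ATP content (CellTiter-Glo) served as the growth readout. Knockout chicken DT40 cells expressing human TDP1 were exposed to compounds without camptothecin for a minimum 48 hr at 37 °C.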
ClpP mod: qHTS Assay for Activators of ClpP | ATP-dependent Clp protease proteolytic subunit (Bacillus subtilis (strain 168)), P80244 | purified B. subtilis ClpP, FRET peptide cleavage, 20 min | Potency, µM (titrated, usually from 57.5 µM) | 1.9% of 340,000 active | AID 651965, 2013; active = well fitted falling curve with a large enough effect; inconclusive = small, poorly fitted or top-dose-only effect; inactive = no such curve, though single readings can be large or run the other way; also: the source files actives as falling curves though it sought activators and does not explain the sign; nearly all actives have a fitted effect of over 65% in size
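FRET quenching reversal measured ClpP activation: 10 microg/mL B. subtilis ClpP at pH 8 with the FRET-FV decapeptide, read at 430 nm after 320 nm excitation. The 20-min minus 0-min signal was scaled between DMSO/no-enzyme wells and ADEP (5.8 microM final).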
TDP1 cell CPT: qHTS for Inhibitors of human tyrosyl-DNA phosphodiesterase 1 (TDP1): qHTS in cells in presence of CPT; chicken DT40 Tdp1-/-;hTDP1 cells + 20 nM CPT, ATP luminescence, 48 h; Potency, µM (titrated, usually from 46.2 µM), most hits filed as inhibitors; 12% of 420,000 active; also: nearly all actives have a fitted effect of over 55% in size
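Cell growth measured by CellTiter-Glo luminescence after a minimum 48 h, 37 C compound exposure with 20 nM CPT in Tdp1-knockout DT40 cells stably expressing hTDP1, seeded 400/well; qHTS titration format.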
A number is an active result; . = inactive; ? = inconclusive; / = no result shown; [ ] = remark or other dose. Unless noted, calls follow the shape of the dose curve; as a rule, active = well fitted curve in the direction sought with a large enough effect; inconclusive = small, poorly fitted or top-dose-only effect, or another doubt; inactive = no such curve, though single readings can be large; an effect the other way counts as inactive or inconclusive.

SMILES | TDP1 inh | TDP1 cell noCPT | ClpP mod | TDP1 cell CPT
CN(C(=O)c1ccc2c(c1)N(Cc1ccc(F)cc1)C(=O)c1ccccc1S2(=O)=O)C1CCCCC1 | . | 16µM | . | 23µM
CCCNC(=O)C1(C)CCCN(Cc2cccn2C)C1 (centres undefined) | / | . | . | .
CC(C)CCN1CCN(C2CCN(c3ccc4c(c3)OCO4)CC2)CC1CCO (centres undefined) | / | . | / | .
Cc1ccc(S(=O)(=O)N(C)Cc2ccc(C(=O)N/N=C/c3ccc(OC(F)F)cc3OC(F)F)cc2)cc1 | . | 23µM | ? | ?
CC(=O)Nc1ccc(C(=O)N/N=C/c2ccccc2OCc2ccccc2)cc1 | . | 21µM | / | ?
Fc1cccc(Cl)c1Cn1c(-c2cccs2)nc2ccccc21 | . | ? | . | ?
CN(C)S(=O)(=O)c1ccc(/C(O)=C2/C(=O)C(=O)N(CCCN3CCOCC3)C2c2ccncc2)cc1 (centres undefined) | / | . | / | .
Cc1cccc(COc2ccccc2C(=O)NC2CCC(O)CC2)c1 (centres undefined) | / | ? | . | ?
CCCCCCCCCCCCCCCCCC(=O)NCCc1ccc(O)c(O)c1 | . | / | / | /
O=C1N[C@@H](Cc2cn(S(=O)(=O)c3ccc([N+](=O)[O-])cc3)c3ccccc23)C(=O)N[C@H]1Cc1ccccc1 | / | ? | . | 21µM
Cc1ccc(CNc2ccc([N+](=O)[O-])cc2C(N)=O)cc1 | . | . | . | .
O=S1(=O)C[C@H](N2CC[C@@H](O)C2)[C@@H](COCc2ccccc2)N1 | / | . | . | .
CCOC(=O)Nc1cc2c(cc1[N+](=O)[O-])-c1ccccc1C2=O | / | . | . | ?
Cc1ccccc1C(=O)Nc1cccc(-c2nnc(SCC(=O)NCc3ccco3)n2C)c1 | / | . | . | .
COc1ccc(C(=O)CCN2CCCC(C)C2)cc1 (centres undefined) | / | ? | . | 23µM
O=C(CCN1CCc2ccccc2C(c2ccccc2)C1)c1ccc2c(c1)OCCO2 (centres undefined) | . | 3.3µM | . | 3.3µM
CCOc1cc(C)nc(NCc2ccccc2)n1 | . | 20.6µM | . | 23.1µM
O=C(C1CCCN(S(=O)(=O)c2ccc(Br)s2)C1)N1CCN(c2ccccc2)CC1 (centres undefined) | . | 13µM | . | 18µM
COc1ccc(Cc2noc(CN3CCN(Cc4cccc(Cl)c4)CC3)n2)cc1OC | / | 10.3µM | / | ?
Cc1ccc(CN2CCN(/N=C/c3ccc(O)c(O)c3)CC2)cc1 | / | 4.11µM | . | 7.31µM
CCNC(=S)N1N=C2c3ccccc3CCC2C1c1ccc(F)cc1 (centres undefined) | . | 23µM | . | ?
Cc1cc(=O)c(C(=O)N(C)CCc2ccccn2)c2n1-c1ccccc1SC(c1ccsc1)C2 (centres undefined) | / | . | / | .[9.04 µM]
COC(=O)c1cc(C(=O)N2CCN(c3cccc(Cl)c3)CC2)cc([N+](=O)[O-])c1 | . | 0.92µM | / | 0.65µM
Cc1cccc(NC(=O)C2CCN(S(=O)(=O)c3ccc4[nH]c5c(c4c3)CCCCC5)CC2)c1 | . | ? | . | 21µM
COc1ccc(OCCCC(=O)N(CCC2=CCCCC2)c2c(N)n(Cc3ccccc3)c(=O)[nH]c2=O)cc1 | / | ? | / | .
SMILES | TDP1 inh | TDP1 cell noCPT | ClpP mod | TDP1 cell CPT
CCN(CC(=O)NCc1ccc(Cl)cc1)C(=O)CSc1cccc(C(F)(F)F)c1 | . | 18µM | . | 18µM
O=[N+]([O-])c1ccc(N2CCN(S(=O)(=O)c3ccc(Cl)c(Cl)c3)CC2)cc1NCCN1CCOCC1 | . | 8.2µM | . | ?
COc1ccc(C(=O)Nc2ccc3nc(N4CCC(C)CC4)cc(C)c3c2)cc1 | . | 16.4µM | ? | 23.1µM
C#CCCCO/N=C1/C[C@@H](O)[C@@H](O)[C@@H]2[C@@H]3C(=O)N(c4cccc(Oc5ccccc5)c4)C(=O)[C@H]3CC[C@H]12 | .[21 µM] | / | / | /
Cc1ccccc1S(=O)(=O)Nc1ncnc2sccc12 | . | . | . | .
COc1cccc(CNC(=S)Nc2cccc(Cl)c2C)c1 | / | ? | . | .
O=C(CSc1nnc(-c2ccccc2)c(-c2ccccc2)n1)NCCc1ccccc1 | . | ? | . | ?
COc1ccc(NC(=O)CCc2nc(-c3ccc(C)cc3)no2)c(OC)c1 | . | 18.4µM | . | ?
COc1ccc(Cl)cc1NC(=O)CN1CCC(n2nnc3cc(C)ccc32)CC1 | . | 23µM | . | ?
CCN(C(=O)Cn1c(C(=O)OC)cc2sc(Cl)cc21)c1cccc(C)c1 | . | . | . | ?
Cc1cc2ccccn2c1C(=O)c1ccc(F)cc1 | . | ? | / | .
NC(=O)CN1C(=O)NC2(CCCc3ccccc32)C1=O (centres undefined) | . | . | . | .
COc1ccc2cc3cc(C(=O)NCCN4CCN(Cc5ccccc5)CC4)oc3nc2c1 | . | 21µM | . | .
COc1ccc(CN(C)C(C)C(=O)Nc2ccc(S(=O)(=O)N3CCCC3)cc2)c(OC)c1OC (centres undefined) | . | / | / | /
COc1ccc(C(CNC(=O)c2cccc(S(=O)(=O)Nc3ccccc3OC)c2)N2CCCC2)cc1 (centres undefined) | . | ? | . | ?
O=C(NCc1cccs1)c1ccc(CS(=O)Cc2ccc(Cl)cc2)o1 (centres undefined) | / | ? | . | ?
CS/C(Nc1cc(Cl)ccc1Cl)=C(/C#N)C(=O)c1ccco1 | . | 16µM | . | 9.2µM
CCOc1ccc(C(=O)C(C)OC(=O)c2nc(Cl)ccc2Cl)cc1 (centres undefined) | . | . | . | ?
Cc1nc2c(F)c(F)c(C(F)(F)F)c(F)c2[nH]1 | . | 20.6µM | . | ?
CC1CCCC(NC(=O)COC(=O)c2cccs2)C1C (centres undefined) | . | . | . | .
Cc1cc(C)c(S(=O)(=O)N2CCCC(C(=O)NCc3ccncc3)C2)c(C)c1 (centres undefined) | . | . | . | .
O=P(O)(O)C(O)(Cn1ccnc1)P(=O)(O)O | . | . | / | .
CCCNC(=O)C1(C)CCCN(Cc2cc(-c3ccccc3)n(C)n2)C1 (centres undefined) | / | ? | . | 16µM
Cc1cccc(CNC(=O)c2ccc(-c3nc(CS(=O)(=O)c4ccccc4)c(C)o3)cc2)c1 | . | ? | . | .
CCOC(=O)c1nn(-c2ccc(F)cc2)c2nc(-c3ccccc3)c(C#N)c(=O)n12 | . | . | ? | ?
Cc1ccc(N2C(S)=C(C#N)C(=O)NC2c2cccs2)cc1 (centres undefined) | . | 13µM | . | 15µM
CCc1nnc(NC(=O)CSc2nc3cc4c(cc3cc2C)OCCO4)s1 | . | . | . | .
O=C1[C@H]2[C@@H](c3ccc(C(F)(F)F)cc3)N[C@]3(CCCN(Cc4ccccc4)C3=O)[C@H]2C(=O)N1Cc1ccccc1 | / | 23.1µM | . | 23.1µM
Cc1cccc(N2CCN(C(=O)C3CCCN(S(=O)(=O)c4ccc(Br)s4)C3)CC2)c1C (centres undefined) | . | 8.2µM | . | 9.2µM

Compound activity as filed in PubChem BioAssay.
